Results: PubChem BioAssay AID2590 (National Center for Advancing Translational Sciences (NCATS), 2010)
Several values for one entry are separate records, joined by “and”; a condition that tells them apart may be missing. Equal values may be shown once. Records with an inconclusive call do not appear. Activity calls are given as the source filed them. The call rests on the fitted dose curve; in most records, active means well fitted curve in the direction sought with a large enough effect; inconclusive means small, poorly fitted or top-dose-only effect, or another doubt; inactive means no such curve, though single readings can be large or run the other way.

Target: Lysosomal acid glucosylceramidase (Homo sapiens) (UniProt P04062)
Test: qHTS Assay for Inhibitors and Activators of N370S glucocerebrosidase as a Potential Chaperone Treatment of Gaucher Disease: Primary Screen Confirmation
Settings: N370S glucocerebrosidase enzyme activity, fluorogenic substrate; series mostly up to 54 µM
Source text: NIH Chemical Genomics Center [NCGC]
NIH Molecular Libraries Probe Production Centers Network [MLPCN]
Assay Submitter (PI): Wei Zheng
Glucocerebrosidase (GC) catalyzes the hydrolysis of beta-glucocerebroside to glucose and ceramide in lysosomes. Mutations in the glucocerebrosidase gene result in Gaucher disease, an autosomal recessive lysosomal storage disorder. Many of the mutations encountered in patients with Gaucher disease are missense alterations that may cause misfolding, decreased stability and/or mistrafficking of this lysosomal protein. […] These inhibitors include iminosugar analogs and three non-iminosugar inhibitors identified from a previous HTS of 62,000 compounds with the wild type recombinant enzyme. However, the enhancement of enzyme activity by the chaperone action of an enzyme inhibitor must be balanced against the direct inhibition of the enzyme. An enzyme activator could also function as a chaperone by binding to the enzyme and helping to correct its misfolding and mistrafficking. While activators for GC have not yet been identified, they may have better therapeutic potential than inhibitors. Therefore the discovery and development of chemical activators may provide a new strategy for the chaperone therapy.
We have optimized a new assay using N370S mutant GC derived from the spleen of a Gaucher patient. […] In addition, the MLPCN compound library has expanded, which increases the chance of finding new and better probes.
NCGC Assay Protocol Summary:
This is a fluorogenic enzyme assay with 4-methylumbelliferyl-beta-D-glucopyranoside as the substrate and N370S glucocerebrosidase from human spleen homogenate as the enzyme preparation. Upon the hydrolysis of this fluorogenic substrate, the resulting product, […] which can be detected by a standard fluorescence plate reader. Data were normalized to the controls for basal activity (without enzyme) and 100% activity (with enzyme). The AC50 values were determined from concentration-response data modeled with the standard Hill equation.
Assay buffer: 50 mM citric acid (titrated with potassium phosphate to pH 5.0), 100 mM potassium chloride, 10 mM sodium chloride, 1 mM magnesium chloride, 0.01% Tween-20.
1536-well assay protocol:
(1) Add 2 ul/well of spleen homogenate (27 ug final)
(2) Add 23 nL compounds in DMSO solution. The final titration was 0.5 nM to 58 uM.
(3) Add 2 ul of substrate (1 mM final)
(4) Incubate at 37C for 40 min.
(5) Add 2 ul stop solution (1M NaOH and 1M Glycine mixture, pH 10)
(6) Detect the assay plate in a ViewLux plate reader (PerkinElmer) with Ex=365 nm and Em=440nm.
Keywords: Glucocerebrosidase, beta-glucosidase, Gaucher Disease, pharmacological chaperone, chaperone therapy, high throughput screening, glucocerebrosidase inhibitor, MLSMR, MLSCN, NIH Roadmap, qHTS and NCGC
Potency means the concentration at half of the fitted maximal effect.

Sequence of Lysosomal acid glucosylceramidase (Homo sapiens) (P04062 whole entry N409S): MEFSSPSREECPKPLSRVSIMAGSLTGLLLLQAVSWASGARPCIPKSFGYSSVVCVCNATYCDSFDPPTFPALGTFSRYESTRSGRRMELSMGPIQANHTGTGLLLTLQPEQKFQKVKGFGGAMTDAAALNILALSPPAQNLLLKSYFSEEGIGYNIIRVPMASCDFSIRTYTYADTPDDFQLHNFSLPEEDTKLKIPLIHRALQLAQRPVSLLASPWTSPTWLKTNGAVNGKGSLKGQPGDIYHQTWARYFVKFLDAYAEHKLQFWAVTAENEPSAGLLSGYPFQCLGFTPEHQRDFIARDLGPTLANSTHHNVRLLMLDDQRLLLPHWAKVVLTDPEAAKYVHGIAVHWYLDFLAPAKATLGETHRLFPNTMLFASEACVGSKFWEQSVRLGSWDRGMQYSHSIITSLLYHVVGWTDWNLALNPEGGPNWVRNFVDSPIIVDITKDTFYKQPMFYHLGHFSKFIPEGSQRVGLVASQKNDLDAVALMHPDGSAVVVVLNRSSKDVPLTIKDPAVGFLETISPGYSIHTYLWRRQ

Potency, inactive:
COc1ccc(CN(CCCN)c2ccc(Br)cn2)cc1, O=S(=O)(c1ccc(F)cc1)N1CCN(c2nc(-c3cccc(Br)c3)nc3ccccc23)CC1, COc1ccc(-c2cc3ccc(OCC(C)=O)cc3oc2=O)cc1, N=c1c(S(=O)(=O)c2ccccc2)cc2c(=O)n3ccccc3nc2n1CCCN1CCOCC1, c1ccc2c(NCC3CCCO3)nc(N3CCOCC3)nc2c1 (stereo not given), CC(C)C(C)NC(=O)CSc1nc2scc(-c3ccco3)c2c(=O)n1-c1ccccc1 (stereo not given), Cc1csc(NC(=O)CN2C(=O)c3ccccc3S2(=O)=O)n1, Cc1ccc(-c2nc(N3CCN(S(=O)(=O)c4ccc(F)cc4)CC3)c3ccc(Cl)cc3n2)cc1, Cc1ccc(S(=O)(=O)N2CCN(c3nc(-c4cccs4)nc4c3ncn4COC(=O)C(C)(C)C)CC2)cc1

Potency, active:
Cc1ccccc1S(=O)(=O)N1CCN(c2nc(-c3cccs3)nc3ccccc23)CC1 2.53 µM, Cc1ccc(S(=O)(=O)N2CCN(c3nc(-c4cccs4)nc4ncccc34)CC2)cc1 2.25 µM, Cc1cc(C)cc(N(CC(=O)NC2CCC(C)CC2)S(=O)(=O)c2c(C)[nH]c(=O)[nH]c2=O)c1 (stereo not given) 2.51 µM, Cc1ccc(S(=O)(=O)N2CCN(c3nc(-c4ccc(CN5CCNCC5)s4)nc4ccccc34)CC2)cc1 12.7 µM, O=S(=O)(c1ccc2c(c1)OCCO2)N1CCN(c2nc(-c3cccs3)nc3ccccc23)CC1 410 nM and 450 nM, Cc1cc(C)cc(N(CC(=O)NC2CCCCCC2)S(=O)(=O)c2c(C)[nH]c(=O)[nH]c2=O)c1 1.12 µM, CCN(CC)c1ccc(Br)cn1 9.18 µM, O=S(=O)(c1ccc2c(Cl)cccc2c1)N1CCN(c2nc(-c3cccs3)nc3ccccc23)CC1 2.01 µM, COc1cccc(CN(C)c2nc(-c3cccs3)nc3ccccc23)c1 2.01 µM, Cc1ccc(S(=O)(=O)N2CCN(c3nc(-c4cccs4)nc4cccnc34)CC2)cc1 2.53 µM, O=C(c1ccc2c(c1)OCCO2)N1CCN(c2nc(-c3cccs3)nc3ccccc23)CC1 3.66 µM, O=S(=O)(c1cccc(Br)c1)N1CCN(c2nc(-c3cccs3)nc3ccccc23)CC1 2.53 µM, O=C(NCCN1CCOCC1)c1ccc(/C=C2\Sc3ccccc3N(Cc3ccccc3F)C2=O)cc1 7.3 µM, O=S(=O)(c1ccccc1F)N1CCN(c2nc(-c3cccs3)nc3ccccc23)CC1 1.63 µM, Cc1ccc(Nc2cc(C)nc(-c3ccccc3)n2)cc1 4.11 µM, Cc1ccc(S(=O)(=O)N2CCN(c3nc(-c4ccco4)nc4ccccc34)CC2)cc1 1.01 µM, O=[N+]([O-])c1ccc(S(=O)(=O)N2CCN(c3nc(-c4cccs4)nc4ccccc34)CC2)cc1 3.2 µM, CCOC(=O)c1ccccc1S(=O)(=O)N1CCN(c2nc(-c3cccs3)nc3ccccc23)CC1 0.366 µM, CCOc1ccc(N(CC(=O)Nc2ccc(C)cc2)S(=O)(=O)c2c(C)[nH]c(=O)[nH]c2=O)cc1 11.2 µM, CC(C)(C)c1ccc(S(=O)(=O)N2CCN(c3nc(-c4cccs4)nc4ccccc34)CC2)cc1 1.3 µM and 1.46 µM, COc1ccc(Nc2nc(-c3cccs3)nc3ccccc23)cc1 2.25 µM, COC(=O)c1nc(N2CCN(S(=O)(=O)c3ccc(C)cc3)CC2)c2ccccc2n1 16.3 µM, O=S(=O)(c1ccc(OC(F)(F)F)cc1)N1CCN(c2nc(-c3cccs3)nc3ccccc23)CC1 2.91 µM, Cc1ccc(S(=O)(=O)N(C)CCCN(C)c2nc(-c3cccs3)nc3ccccc23)cc1 2.53 µM, S=C(NCCCc1cnc[nH]1)NCCCN(CCc1ccc(Cl)cc1)c1ccc(Br)cn1 1.79 µM, Cc1ccc(-c2nc(Nc3ccc(O)cc3)c3ccccc3n2)cc1 12.7 µM, O=S(=O)(c1cccc2ccccc12)N1CCN(c2nc(-c3cccs3)nc3ccccc23)CC1 0.819 µM, Cc1ccc2nc(-c3ccc(SCC(=O)N4CCc5ccccc54)nc3)[nH]c2c1 10 µM, CCC1CN(S(=O)(=O)c2ccc3c(c2)NC(=O)CC(=O)N3)c2cc(Cl)ccc2O1 (stereo not given) 2.91 µM, S=C(NCCCc1cnc[nH]1)NCCCN(Cc1ccc(Cl)cc1)c1ccc(-c2ccccc2)cn1 1.27 µM, O=S(=O)(c1ccsc1)N1CCN(c2nc(-c3cccs3)nc3ccccc23)CC1 1.03 µM
